Experimental data from PubChem BioAssay AID1159583 (ICCB-Longwood Screening Facility, Harvard Medical School, 2016).
“And” between values parts separate entries of the source, which are not always exact repeats. Equal entries are not always repeated. Out of some 300,000 compounds screened, about 310 (0.1%) were called active. No stated cut-off is given here; in the data, active means fluorescence inhibition mostly above about 23% (no sharp cut-off); inactive means mostly below about 17%. The list comes from a sample in which actives are over-represented; it also holds similar structures and randomly drawn compounds.

test: hypoxia reporter signal reduction in M. tuberculosis – fluorescence, absorbance growth readout, primary screen (AID 1159583); conditions: M. tuberculosis hypoxia-regulated fluorescent reporter, stronger effect = higher value, concentration not given here; growth inhibition: measured here: M. tuberculosis growth (absorbance)

Structure (SMILES) | fluorescence inhibition | growth inhibition
CC(CC(O)(C=NO)c1ccccc1)=NO (centres undefined) | 10% (inactive) | 6.39%
CCOc1cccc(C=NN2C(C)CCCC2C)c1O (centres undefined) | -2.33% (inactive) | -0.595%
COc1ccc(Cl)cc1C(=O)NN=Cc1ccc(N2CCOCC2)cc1 | -1.94% (inactive) | 6.35%
CC(C)C(NC(=O)c1ccccc1)C(=O)OCC(=O)N1CCCc2ccccc21 (centres undefined) | 6.63% (inactive) | 6.94%
N#Cc1ccc(OCC(=O)NN=CC2CC=CCC2)cc1 (centres undefined) | 15.6% (inactive) | 1.47%
Cc1cc(C(=O)NN=Cc2cn[nH]c2-c2ccccc2)cs1 | -3.45% (inactive) | -1.59%
COc1ccc(C(N)=NOC(=O)c2cccc([N+](=O)[O-])c2)cc1 | 2.69% (inactive) | 7.49%
COc1ccc(OC)c(C=NNC(=O)c2[nH]ncc2Br)c1 | 17.8% (inactive) | 3.99%
CC(C)(O)C1C2OC(=O)C1[C@]1(O)CC3O[C@]34C(=O)OC2[C@]14C (some centres undefined) (tested in a mixture with another compound) | -0.0447% (inactive) | 5.86%
O=C1/C(=C\c2cccnc2)CN(Cc2ccccc2)C/C1=C\c1cccnc1 | 53.7% (active) | 35.7%
O=C(NN=CC1CC2CCC1C2)C1CC1 (centres undefined) | -1.06% (inactive) | -3.88%
O=C(CN1CCN(Cc2ccc(Cl)cc2)CC1)NN=Cc1cccs1 | 6.55% (inactive) | -3.12%
OCC1OC(O)C(O)C1O (centres undefined) | 1.54% (inactive) | -8.94%
COc1ccc(C2OCC3OC(O)C(NC(C)=O)C(O)C3O2)cc1 (centres undefined) | 4.65% (inactive) | 11.9%
CC(=NO)C(C)(C)Nc1cccc(F)c1 | -1.15% (inactive) | 4.49%
COc1ccc(C=NNc2nc(=O)[nH]nc2C)cc1[N+](=O)[O-] | 5.04% (inactive) | 5.94%
C=CCc1cccc(C=Nc2nc3ccccc3n2CC)c1O | 7.78% (inactive) | 3.33%
CC(CC(=O)Nc1ccc(Cl)cc1Cl)=NNC(=O)C(=O)N1CCCC1 | 11% (inactive) | 5.91%
COc1ccc(C2CC=C(C(=O)O)C(c3ccccc3F)N2S(=O)(=O)c2ccc(C)cc2)cc1OC (centres undefined) | 19.4% (inactive) | 4.47%
COc1ccc(C(=O)NN=C(c2ccccc2)c2ccccn2)cc1 | -1.57% (inactive) | 6.08%
CC(=NNC(=S)Nc1ccccc1)c1ccc2c(c1)OCO2 | 4.36% (inactive) | -7.15%
CC(=NNC(=O)OC(C)(C)C)c1ccc(-n2ccnc2)cc1 | 11.1% (inactive) | 15.9%
CC(C)c1ccc(NC(=O)NC2CCCCC2)cc1 | 20.8% (active) | 53%
O=C(O)c1cccc2c1-c1ccccc1C2=NNc1ccccc1 | 1.02% (inactive) | -10.1%
CC1CC2C3CCC4=CC(=O)C=C[C@]4(C)[C@@]3(F)C(O)C[C@]2(C)C1C(=O)CO (some centres undefined) | -3.35% (inactive) | 0.308%
C=C1CCN(C(C)C(=O)NCc2ccc(OC)cc2)S(=O)(=O)c2ccccc21 (centres undefined) | 19.8% (inactive) | 12.8%

Structure (SMILES) | fluorescence inhibition | growth inhibition
C#CCOCCOCCOCCNc1nc(N2CCN(C(=O)C(CCC(=O)O)n3cc(C(N)Cc4ccc(O)cc4)nn3)CC2)nc(N2CCN(C(=O)C(C(C)CC)n3cc(C(N)CO)nn3)CC2)n1 (centres undefined) | 8.78% (inactive) | 6.78%
Cc1ccc(-c2c(C(=O)NN=Cc3ccc(C)o3)nnn2-c2nonc2N)cc1 | 3.86% (inactive) | 8.97%
Nc1cnnc(NN=Cc2ccccc2)c1Cl | 7.6% (inactive) | 4.96%
N#CC(=Cc1ccc(O)c(O)c1)C(=O)c1ccc(O)c(O)c1 | -0.458% (inactive) | -7.09%
O=C1CSC(=S)N1N=Cc1ccc(C(F)(F)F)cc1 | 17.6% (inactive) | 14.7%
O=C(O)c1cc(C(=O)O)cc(-c2ccc(C=c3sc4nc5ccccc5n4c3=O)o2)c1 | 9.74% (inactive) | 9.98%
CN1C(=O)/C(=C/C=C2\SCCN2C)OC1=S | -23.3% (inactive) | 5.47%
CCC(C)CCN1C(Nc2ccccc2)=NCC1CC(C)C (centres undefined) | 2.94% (inactive) | 9.85%
CC(=NNC(=O)c1cc2ccccc2cc1O)c1ccc2c(c1)OCO2 | -11.6% (inactive) | 0.0347%
Cc1ccc(C2C3C(=O)N(C)C(=O)C3[C@]3(C)C(=O)N(CC4CC4)CC(=O)N23)o1 (some centres undefined) | 3.26% (inactive) | -2.47%
COc1ccc(C=NNc2c(Cl)cc(Cl)cc2Cl)cc1CN1CCOCC1 | -4.05% (inactive) | 12.6%
CCOC(=O)C1C2COc3cc(OC)ccc3C2N2C(=O)N(c3ccc(Cl)cc3)C(=O)[C@]12C (some centres undefined) | -4.96% (inactive) and 1.79% (inactive) | 2.67% and 0.308%
CC(C)C(=NNC(=O)Nc1ccccc1)c1ccccc1 | 3.82% (inactive) | 6.86%
O=[N+]([O-])c1ccccc1NN=Cc1cccc(O)c1O | 9.33% (inactive) | 0.684%
C/C(C=NNC(=O)Cc1cccs1)=C\c1ccco1 | 8.51% (inactive) | 5.57%
Oc1ccccc1C=NNc1cccc2cccnc12 | 2.03% (inactive) | 5%
COc1ccc(C=NNc2nc3ccccc3[nH]2)c(OC)c1OC | 1.22% (inactive) | -0.982%
CCCC(=O)O[C@]1(C(=O)CCl)C(C)CC2C3CCC4=CC(=O)C=C[C@]4(C)[C@@]3(F)C(=O)C[C@@]21C (some centres undefined) | -12.7% (inactive) | 2.62%
Cc1ccc(C(=O)ON=Cc2ccc3c(c2)OCO3)cc1 | 2.14% (inactive) | 12.4%
O=C(Cc1cccs1)NN=C/C=C/c1ccco1 | 8.6% (inactive) | 14.2%
O=C(NN=Cc1c[nH]c2ccccc12)c1cc2ccccc2o1 | 0.899% (inactive) | 8.76%
Oc1cccc(C=NNc2ncnc3c2ncn3Cc2ccccc2)c1 | 12.7% (inactive) | 4.03%
Cc1cc(C)nc(N=C(N)C2=C(O)CC(C)(C)CC2=O)n1 | 8.68% (inactive) | 10.4%
CCc1ccc(C=NNC(=O)c2ccccn2)cc1 | 9.62% (inactive) | 15.4%
O=C(NN=Cc1c[nH]c2ccccc12)c1[nH]c2ccc(Br)cc2c1-c1ccccc1 | 4.24% (inactive) | -6.01%
O=C(CNC(=O)c1ccc2c(c1)OCCO2)NN=Cc1ccc(Cl)cc1 | -0.656% (inactive) | 8.25%
